From PubChem BioAssay (NCI)
About 79,000 compounds went through this panel and 15% of them were active in at least one assay; those are over-represented in the sample as a whole. Activity calls are given as the source filed them. No stated cut-off is given here; in the data, active means growth inhibition above about 70%; inactive means the rest.

Legend:
[1] = NCI Yeast Anticancer Drug Screen. Data for the wt1 strain (AID 149);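 further: 0% = growth of vehicle-treated wt1 cultures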; conditions: S. cerevisiae wt1 strain (SPY 50644) growth inhibition, stronger effect = higher value
Procedure, shortened: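 Yeast wt1 strain exposed to compounds; growth inhibition measured relative to vehicle-treated controls.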

[2] = NCI Yeast Anticancer Drug Screen. Data for the rad50EPP+ strain (AID 151);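 further: 0% = growth of vehicle-treated control cultures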; conditions: S. cerevisiae rad50 mutant strain, stronger effect = higher value
Procedure, shortened: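 Genetically defined yeast (rad50EPP+, DNA damage repair alteration) is grown with compound, and inhibition of growth is expressed relative to vehicle-treated controls.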

[3] = NCI Yeast Anticancer Drug Screen. Data for the mgt1 strain (AID 153); conditions: S. cerevisiae mgt1 mutant growth inhibition, stronger effect = higher value
Procedure, shortened: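 In the mgt1 strain, test compounds were added and growth inhibition was determined relative to vehicle-treated controls.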

[4] = NCI Yeast Anticancer Drug Screen. Data for the rad50 strain (AID 155);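 further: 0% = growth of vehicle-only cultures of the same strain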; conditions: S. cerevisiae rad50 strain growth inhibition, stronger effect = higher value
Procedure, shortened: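 Yeast carrying a defined DNA repair defect were exposed to test compounds, and growth was compared with vehicle-treated controls to give percent inhibition.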

[5] = NCI Yeast Anticancer Drug Screen. Data for the mec2-1 strain (AID 157); conditions: S. cerevisiae mec2-1 strain, stronger effect = higher value
Procedure, shortened: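 Each compound was tested on mec2-1 yeast, a strain altered in DNA damage repair or cell cycle control. Growth inhibition is reported relative to vehicle.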

[6] = NCI Yeast Anticancer Drug Screen. Data for the rad14 strain (AID 159);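 further: 0% = growth of vehicle-treated control cultures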; conditions: S. cerevisiae rad14 strain growth inhibition, stronger effect = higher value
Procedure, shortened: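 Yeast cells carrying a defined DNA-repair defect were exposed to compounds, and growth inhibition was calculated relative to vehicle-treated control cultures.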

[7] = NCI Yeast Anticancer Drug Screen. Data for the sgs1 mgt1 strain (AID 161);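 further: 0% = growth of cultures given vehicle only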; conditions: S. cerevisiae sgs1 mgt1 strain, stronger effect = higher value
Procedure, shortened: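 Mutant yeast exposed to compound; growth scored against vehicle-only wells.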

[8] = NCI Yeast Anticancer Drug Screen. Data for the CLN2oe strain (AID 163);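 further: 0% = growth of vehicle-only control cultures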; conditions: S. cerevisiae CLN2oe strain, stronger effect = higher value
Procedure, shortened: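 First, the altered yeast strain was treated with each compound; second, its growth was measured; finally, inhibition was derived by comparison with vehicle controls.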

[9] = NCI Yeast Anticancer Drug Screen. Data for the cln2 rad14 strain (AID 165);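 further: 0% = growth equal to vehicle treated cultures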; conditions: S. cerevisiae cln2 rad14 strain, stronger effect = higher value
Procedure, shortened: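 Test compounds were added to cln2 rad14 yeast cultures; inhibition of growth was then determined by comparison with vehicle treatment.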

[10] = NCI Yeast Anticancer Drug Screen. Data for the bub3 strain (AID 167); conditions: S. cerevisiae bub3 mutant strain, stronger effect = higher value
Procedure, shortened: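 Compounds were applied to a genetically altered yeast strain carrying a cell-cycle control defect. Growth inhibition was scored against vehicle-treated controls.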

[11] = NCI Yeast Anticancer Drug Screen. Data for the wt2 strain (AID 169);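 further: 0% = growth of vehicle-treated yeast cultures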; conditions: S. cerevisiae wt2 strain growth inhibition, stronger effect = higher value
Procedure, shortened: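 The panel's yeast strains carry defined changes in DNA repair or cell cycle genes. Each strain is grown with compound, and growth loss is scored relative to vehicle.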

[12] = NCI Yeast Anticancer Drug Screen. Data for the mlh1 strain (AID 171);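 further: 0% = growth of vehicle-treated control cultures of the same strain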; conditions: S. cerevisiae mlh1 strain growth inhibition, stronger effect = higher value
Procedure, shortened: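 Inhibition values reflect reduced yeast growth in the presence of compound, referenced to vehicle controls, using a strain chosen for its alteration in DNA repair or cell cycle control.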

[13] = NCI Yeast Anticancer Drug Screen. Data for the sgs1 strain (AID 173);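 further: 0% = growth of vehicle-only control cultures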; conditions: S. cerevisiae sgs1 mutant, stronger effect = higher value
Procedure, shortened: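 Vehicle-treated cultures served as reference for growth inhibition of a yeast strain altered in DNA damage repair or cell cycle control after compound exposure.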

[14] = NCI Yeast Anticancer Drug Screen. Data for the mlh1 rad18 strain (AID 175); conditions: S. cerevisiae mlh1 rad18 strain growth inhibition, stronger effect = higher value
Procedure, shortened: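 Inhibition values reflect reduced growth of mutant yeast versus vehicle-treated controls following compound exposure; the mutations affect DNA damage repair.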

[15] = NCI Yeast Anticancer Drug Screen. Data for the rad18 strain (AID 177); conditions: S. cerevisiae rad18 mutant growth inhibition, stronger effect = higher value
Procedure, shortened: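 Steps: expose repair-mutant yeast to compound; measure growth; express as inhibition relative to vehicle control.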

[16] = at 5.0 µM (retest, dose inferred, filed as 0.5)
[17] = at 50.0 µM (retest, dose inferred, filed as 5.0)

Measured: growth inhibition

COC(=O)c1ccc([N+](=O)[O-])c(O)c1
active: [1]; at 100.0 µM 98% | [2]; at 33.0 µM 76% | [2]; at 100.0 µM 99% | [3]; at 100.0 µM 98% | [4]; at 50.0 µM 77.5% | [4]; at 100.0 µM 97% | [5]; [17] 75% | [5]; at 50.0 µM 85% | [5]; at 100.0 µM 99% | [6]; at 100.0 µM 98% | [7]; at 50.0 µM 89.7% | [8]; at 100.0 µM 98% | [10]; at 50.0 µM 78.9% | [10]; at 100.0 µM 99% | [11]; at 100.0 µM 99% | [12]; at 100.0 µM 99% | [13]; at 33.0 µM 81% | [13]; at 100.0 µM 98% | [14]; [17] 88% | [14]; at 50.0 µM 72.9% | [15]; at 100.0 µM 98%
inactive: [1]; at 1.2 µM -12% | [1]; at 3.7 µM -10% | [1]; at 11.0 µM 3% | [1]; at 33.0 µM 28% | [2]; at 1.2 µM -3% | [2]; at 3.7 µM -25% | [2]; at 11.0 µM 3% | [3]; at 1.2 µM -15% | [3]; at 3.7 µM -13% | [3]; at 11.0 µM -4% | [3]; at 33.0 µM 44% | [4]; at 1.2 µM -5% | [4]; at 3.7 µM -28% | [4]; [16] 2% | [4]; at 11.0 µM -17% | [4]; at 33.0 µM 37% | [4]; [17] 65% | [5]; at 1.2 µM -26% | [5]; at 3.7 µM -23% | [5]; [16] -7% | [5]; at 11.0 µM -4% | [5]; at 33.0 µM 35% | [6]; at 1.2 µM -16% | [6]; at 3.7 µM -13% | [6]; at 11.0 µM -7% | [6]; at 33.0 µM 27% | [7]; [16] 5% | [7]; [17] 4% | [8]; at 1.2 µM -6% | [8]; at 3.7 µM 1% | [8]; at 11.0 µM 1% | [8]; at 33.0 µM 35% | [9]; [16] -2% | [9]; [17] 65% | [9]; at 50.0 µM 58.3% | [10]; at 1.2 µM -22% | [10]; at 3.7 µM -31% | [10]; [16] -7% | [10]; at 11.0 µM -20% | [10]; at 33.0 µM 6% | [10]; [17] 56% | [11]; at 1.2 µM 3% | [11]; at 3.7 µM 7% | [11]; at 11.0 µM 4% | [11]; at 33.0 µM 63% | [12]; at 1.2 µM -4% | [12]; at 3.7 µM -1% | [12]; at 11.0 µM 7% | [12]; at 33.0 µM 67% | [13]; at 1.2 µM 22% | [13]; at 3.7 µM 32% | [13]; at 11.0 µM 21% | [14]; [16] -28% | [15]; at 1.2 µM -9% | [15]; at 3.7 µM -2% | [15]; at 11.0 µM 8% | [15]; at 33.0 µM 52%

CC1=C(C)Cc2c(O)ccc(O)c2C1
inactive: [1]; at 1.2 µM -1% | [1]; at 3.7 µM -3% | [1]; at 11.0 µM -3% | [1]; at 33.0 µM -3% | [1]; at 100.0 µM -20% | [2]; at 1.2 µM 20% | [2]; at 3.7 µM 46% | [2]; at 11.0 µM 67% | [2]; at 33.0 µM 43% | [2]; at 100.0 µM 58% | [3]; at 1.2 µM -2% | [3]; at 3.7 µM 2% | [3]; at 11.0 µM 6% | [3]; at 33.0 µM -1% | [3]; at 100.0 µM 29% | [4]; at 1.2 µM 1% | [4]; at 3.7 µM 17% | [4]; [16] -9% | [4]; at 11.0 µM 38% | [4]; at 33.0 µM 33% | [5]; at 1.2 µM -3% | [5]; at 3.7 µM -3% | [5]; [16] 30% | [5]; at 11.0 µM -3% | [5]; at 33.0 µM -4% | [5]; at 50.0 µM 45.8% | [5]; at 100.0 µM 20% | [6]; at 1.2 µM 2% | [6]; at 3.7 µM 9% | [6]; at 11.0 µM 18% | [6]; at 33.0 µM 13% | [6]; at 100.0 µM 47% | [7]; [16] 5% | [7]; at 50.0 µM 33.8% | [8]; at 1.2 µM -10% | [8]; at 3.7 µM -8% | [8]; at 11.0 µM -7% | [8]; at 33.0 µM -11% | [8]; at 100.0 µM 33% | [9]; [16] 31% | [9]; at 50.0 µM 48.9% | [10]; at 1.2 µM -3% | [10]; at 3.7 µM -5% | [10]; at 11.0 µM -4% | [10]; at 33.0 µM 3% | [10]; at 100.0 µM 63% | [12]; at 1.2 µM -1% | [12]; at 3.7 µM 5% | [12]; at 11.0 µM 12% | [12]; at 33.0 µM 6% | [12]; at 100.0 µM 44% | [13]; at 1.2 µM -21% | [13]; at 3.7 µM -5% | [13]; at 11.0 µM -9% | [13]; at 33.0 µM 7% | [13]; at 100.0 µM 67% | [14]; [16] 52% | [15]; at 1.2 µM 0% | [15]; at 3.7 µM 10% | [15]; at 11.0 µM 18% | [15]; at 33.0 µM 14%
active: [4]; [17] 99% | [4]; at 50.0 µM 94.5% | [4]; at 100.0 µM 93% | [5]; [17] 99% | [7]; [17] 98% | [9]; [17] 98% | [10]; [16] 94% | [10]; [17] 99% | [10]; at 50.0 µM 83% | [14]; [17] 99% | [14]; at 50.0 µM 93.2% | [15]; at 100.0 µM 93%
